Consider 9 molecules from PubChem BioAssay (NCI).

Structures are written as SMILES. Compounds without any hit were thinned out: in the full panel of roughly 83,000, 20% have a hit.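 Single-concentration screen, 48 h exposure, 96-well plates. Endpoint: percent growth. Below 10 = active.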 Unmarked numbers belong to inactive results. Activity calls are given as the source filed them.

Assay in all cases: NCI-60 one-dose screen, 48 h (100 = growth as untreated, 0 = no growth, -100 = all killed)
Assay [1] deals with SK-MEL-2 melanoma. As to conditions: 10 µM unless noted.
Assay [2] has as its system SN12C renal. As to conditions: 10 µM unless noted.
Assay [3] concerns UO-31 renal. The conditions noted are these: 10 µM unless noted.
Assay [4] concerns TK-10 renal. As to conditions: 10 µM unless noted.
Assay [5] relates to ACHN renal. The conditions noted are these: 10 µM unless noted.
Assay [6] deals with CAKI-1 renal. The conditions noted are these: 10 µM unless noted.
Assay [7] relates to A498 renal. As to conditions: 10 µM unless noted.
Assay [8] concerns CCRF-CEM leukemia. As to conditions: 10 µM unless noted.
Assay [9] relates to MOLT-4 leukemia. The conditions noted are these: 10 µM unless noted.
In assay [10] the test system is SR leukemia. As to conditions: 10 µM unless noted.
Assay [11] concerns RPMI-8226 leukemia. As to conditions: 10 µM unless noted.
Assay [12] has as its system OVCAR-8 ovarian. The conditions noted are these: 10 µM unless noted.
For assay [13], the system named is OVCAR-5 ovarian. As to conditions: 10 µM unless noted.
Assay [14] deals with OVCAR-4 ovarian. The conditions noted are these: 10 µM unless noted.
Assay [15] deals with SK-OV-3 ovarian. As to conditions: 10 µM unless noted.
For assay [16], the system named is OVCAR-3 ovarian. As to conditions: 10 µM unless noted.
Assay [17] deals with HS 578T breast. The conditions noted are these: 10 µM.
Assay [18] relates to IGROV1 ovarian. As to conditions: 10 µM unless noted.
The test system of assay [19] is NCI/ADR-RES ovarian. As to conditions: 10 µM unless noted.
Assay [20] deals with EKVX NSCLC. As to conditions: 10 µM unless noted.

In the case of `[O-]/[N+](=C\c1ccccc1)CC1(O)CCCCC1`, the growth is 111% in [1]; 94.5% in assay [2]; 96.3% in assay [3]; 103% in [4]; 99.2% in assay [5]; 104% in assay [6]. The growth in [7] is 82.9%; in assay [8] it was 101%; in [9] it was 106%; in assay [10], 99.5%; in assay [11], 97.2%; in [12] it was 99.5%. For the same molecule, the growth in assay [13] was 95.8%; in assay [14] it was 95.9%; in [15] it was 113%; in assay [16] it was 111%; in assay [17], 98.2%.

On to `CCOC(=O)Nc1ccc2nc(-c3cscn3)[nH]c2c1`, for which the growth in assay [1] is 32.4%; in assay [2], 51.1%; in assay [3], 50.9%; in assay [4], 63.2%; in assay [5], 73.9%; in [6], 39.3%. Moreover, the growth was 41.8% in assay [7]; 70.8% in [8]; 49.9% in [9]; 23.3% in assay [10]; 43.1% in [11]; 57.8% in [12]. In addition, the growth in [13] was 85.9%; in assay [14] it was 89.7%; in [15], 56.5%; in assay [18], 42.6%; in [16], 22.8%; in assay [17], 64.7%.

For `COc1ccc(-c2nc3ccc(Cc4ccc5nc(-c6ccc(OC)cc6)[nH]c5c4)cc3[nH]2)cc1`, the growth was 41.2% in assay [1]; 42.4% in [2]; 89.3% in assay [3]; 75.1% in [4]; 85.4% in assay [5]; 56.3% in assay [6]. The growth in [7] was 102%; in [8] it was 13.4%; in assay [9], 43.7%; in assay [10], 38.8%; in [11], 18.5%; in [12] it was 15.1%. Moreover, the growth is 91.2% in assay [13]; 11.4% in [14]; 97.3% in assay [15]; -16.9% (active) in assay [18]; -21.9% (active) in assay [16]; 73.1% in assay [17].

Take `COc1ccc(C(=O)c2c(N)nc3n2CCCC3)cc1OC`: the growth in assay [1] was 103%; in assay [2], 109%; in [3], 84.3%; in assay [4], 92.8%; in assay [5], 107%; in [6] it was 93.9%. In addition, the growth in [7] was 98.6%; in assay [8], 99.8%; in [9], 84.1%; in assay [10], 84.3%; in assay [11], 99.3%; in assay [12], 95.4%. Further, the growth in assay [13] is 111%; in [14] it was 107%; in [15], 105%; in [18], 99.4%; in [16], 109%; in assay [17], 108%. For the same molecule, the growth in [19] is 107%.

`CC(C)N=C1CCCC1C(=S)SSC(=S)C1CCCC1=NC(C)C` (stereo unspecified): the growth in assay [1] was 94.7%; in assay [2] it was 58.1%; in [3], 54.3%; in assay [4], 109%; in assay [5], 68.4%; in [6], 39.3%. The growth is 83.4% in [7]; 22.9% in assay [8]; 61.2% in assay [9]; 47.7% in assay [10]; 59.5% in [11]; 61.7% in [12]. Further, the growth is 93.9% in assay [13]; 53.8% in assay [14]; 110% in assay [15]; 52.8% in assay [18]; 44.8% in assay [16]; 75.9% in assay [17].

In the case of `N#CC1=C(N)Oc2nc[nH]c(=O)c2C1c1cccs1` (stereo unspecified), the growth is 113% in assay [1]; 105% in assay [2]; 97.1% in assay [3]; 105% in assay [4]; 101% in [5]; 94.9% in assay [6]. Besides, the growth in assay [7] is 107%; in assay [8], 95%; in assay [9] it was 94.3%; in assay [10], 92%; in assay [11], 100%; in assay [12], 98.3%. The growth in assay [13] was 100%; in assay [14], 90.9%; in assay [15] it was 105%; in assay [18] it was 111%; in assay [16], 108%; in assay [19], 113%.

Take `CC(C)N1CCN(c2ccncc2S(=O)(=O)N2CCN(C)CC2)CC1`: the growth was 107% in assay [1]; 98.4% in [2]; 87.3% in assay [3]; 101% in assay [4]; 101% in assay [5]; 98.5% in assay [6]. Besides, the growth in assay [7] was 107%; in assay [8], 98.4%; in [9], 104%; in assay [10], 93.5%; in [11] it was 102%; in assay [12], 103%. The growth in [13] was 96.9%; in [14], 96.1%; in assay [15] it was 103%; in assay [16], 110%; in assay [17], 105%.

Regarding `NC(N)=N/N=C\c1cccc(OCc2ccccc2)c1`, the growth in [1] was 61.4%; in assay [20], 80.7%; in [2], 86.6%; in [3] it was 63.9%; in [4], 78.6%; in assay [5] it was 87.4%. For the same molecule, the growth in [8] was 82.2%; in assay [9], 80.1%; in assay [10], 19.4%; in [11], 69.6%; in assay [12] it was 89.3%; in [13], 85.3%. For the same molecule, the growth in assay [14] was 64.3%; in [18], 74.7%; in assay [16], 79.1%; in assay [19], 76.5%.

As for `SCc1ccc(CS)cc1`, the growth is 108% in assay [1]; 104% in [20]; 100% in assay [2]; 85.6% in assay [3]; 115% in assay [4]; 102% in assay [5]. Moreover, the growth in [8] is 98%; in assay [11], 103%; in [12] it was 98.4%; in assay [13] it was 95.9%; in assay [14] it was 101%; in assay [15], 104%. For the same molecule, the growth in [18] is 105%; in assay [16] it was 115%; in assay [19] it was 109%.
